Data as given in PubChem BioAssay AID429 (Emory University Molecular Libraries Screening Center, 2006).
The campaign covered roughly 64,000 compounds. About 220 (0.34%) were called active. This is one part of a sample in which actives are shown more often than they occur. Unmarked numbers belong to inactive results.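 How the source made its calls: active means inhibition above 50%; inactive means the rest.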

The molecules below were run against Heat shock protein HSP 90-alpha (Homo sapiens) (UniProt P07900) (assay: tumor Hsp90 inhibitors, primary screen, cell lysate, fluorescence polarization, NCI-N417 lysate (AID 429;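 further: 0% = tracer plus lysate wells and 100% = tracer alone without lysate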)). Settings: NCI-N417 lysate Hsp90, Cy3B-geldanamycin FP displacement; at 30 µM; stronger effect = higher value.
For Cc1cc2c(cc1C)NC(c1ccccn1)C1=C(CC(C)(C)CC1=O)N2 (centres undefined), the inhibition was 0.74%. For CN(C)c1cc(N)c2ccccc2n1 (tested in a mixture with another compound), the inhibition was -9.07%. CC1CCCN(C(=O)c2ccc3c(c2)C(=O)N(CCC2=CCCCC2)C3=O)C1 (centres undefined) showed an inhibition of -1.14%. Work on O=C(CC1CCCCC1)Nc1c2c(nn1-c1ccc(F)cc1)CS(=O)(=O)C2 yielded an inhibition of -1.94%. With C=CCn1c(N)c(C(=O)OCC(C)C)c2nc3ccccc3nc21 the inhibition was 65.5% (active). In the case of Cc1cc(C(F)(F)F)n2ncc(-c3ccccc3)c2n1, the inhibition is reported as -3.41%. With COc1ccc(-c2nc(CS(=O)CC(=O)NCc3ccccn3)c(C)o2)cc1 (centres undefined) the inhibition was 71.4% (active). Molecule O=C1C=C(NCCNc2c(F)c(F)c(CO)c(F)c2F)CCC1 has an inhibition of -1.66%. Work on COc1cc(NCS(=O)(=O)c2ccc(C)cc2)c2ncccc2c1 yielded an inhibition of -1.2%. O=C(Nc1ccn(Cc2ccc(F)cc2)n1)c1ccncc1 gave an inhibition of -2.29%. Molecule CC1OC2C(OC1C)N(S(C)(=O)=O)CCN2S(C)(=O)=O (centres undefined) has an inhibition of -2.81%. Work on O=C(CCCCn1c(=O)[nH]c2ccccc2c1=O)NCc1ccc2c(c1)OCO2 yielded an inhibition of -3.39%. CCCCCC(O)c1cccc(OCc2ccc3ccccc3n2)c1 (centres undefined) gave an inhibition of 5.96%. O=S1(=O)CC(NCc2ccccc2)C(Nc2ccc(Cl)cc2)C1 (centres undefined) gave an inhibition of 1.54%. For Oc1ccc(Cl)cc1/C=N/c1nc2ccccc2[nH]1, the inhibition was 1.09%. Cc1nc2ccc(S(=O)(=O)NCC(=O)O)cc2s1 showed an inhibition of -1.11%. In the case of CCNc1nc(N)nc(Oc2ccc(OCC)nn2)n1, the inhibition is reported as -5.57%. Cc1nn(-c2ccccc2)c(CC(C)(C)C(=O)O)c1C(=O)O showed an inhibition of 0.74%. In the case of O=C(O)CCC(=O)Nc1ccc(N2CCOCC2)cc1, the inhibition is reported as 8.24%. With CC(=O)c1ccc(-n2nnnc2SCC(=O)N2CCN(C(=O)c3ccco3)CC2)cc1 the inhibition was -0.68%. In the case of CC(C)(Oc1ccc(C2CC2(Cl)Cl)cc1)C(=O)O (centres undefined), the inhibition is reported as 1.49%. CCCC(=O)N(CCc1ccccc1)Cc1nc2ccccc2c(=O)[nH]1 gave an inhibition of -3.96%. Work on CC(c1cccnc1)N(CCN(C)C)C(=O)Nc1ccc(Cl)c(Cl)c1 (centres undefined) yielded an inhibition of -1.45%. Work on CC1Cc2ccccc2N1C(=O)CSc1nnc(-c2ccc(S(=O)(=O)N3CCCCC3)cc2)o1 (centres undefined) yielded an inhibition of -0.41%. Molecule Cc1cccn2c(=O)c3cc(C(=O)N4COCC4(C)C)n(C)c3nc12 has an inhibition of 0.48%. With Cc1ccc(S(=O)(=O)NC(=O)N2CCCC(C)(C)C2)cc1 the inhibition was -0.1%. Work on O=C(c1ccccc1)c1ccc2nc(N3CCCCC3)c3nncn3c2c1 yielded an inhibition of -6.65%. Molecule Cc1ccc(-c2nnc(SC(C)C#N)n2N)cc1 (centres undefined) has an inhibition of 2.26%. Work on CCCC(=O)N1CCc2[nH]c3ccccc3c2C1 yielded an inhibition of -3.78%. With C=C(C)c1cccc(C(C)(C)NC(=O)N2CCN(c3ncccn3)CC2)c1 the inhibition was 1.26%. Work on O=C(CCN1C(=O)c2ccccc2C1=O)NCCN1CCOCC1 yielded an inhibition of -1.37%. With CN(C)c1nc(N)nc(CSc2nnnn2-c2cccc3ccccc23)n1 the inhibition was -1.24%. CCCn1c(=O)c2[nH]c(-c3ccc(OCC(=O)NCCN)cc3)nc2n(CCC)c1=O showed an inhibition of -4.59%. Work on C#CCCCNc1cc(OC)cc2cccnc12 yielded an inhibition of -1.17%. Molecule Cc1ccc(C)c(N(CC(=O)NCc2ccco2)C(=O)CCC(=O)Nc2ccccn2)c1 has an inhibition of -5.16%. CN(C)CCOC(=O)C(c1ccccc1)C1(O)CCCC1 (centres undefined) showed an inhibition of -3.68%. In the case of O=C(Nn1cnc2ccccc2c1=O)c1ccc(F)cc1Cl, the inhibition is reported as -2.64%. Molecule O=S1(=O)CCN2C(=N1)SC1=C2CCN(Cc2ccccc2)C1 has an inhibition of 1.02%. With CCN(CC)S(=O)(=O)c1cccc(C(=O)Nc2cc(C)nn2-c2nc(C)cc(C)n2)c1 the inhibition was -2.41%. In the case of O=C(NCc1cn2ccsc2n1)Nc1cccc(Cl)c1, the inhibition is reported as -4.35%. In the case of Cn1c(=O)c2c(nc(SCC(=O)Nc3ccccc3N3CCCCC3)n2C)n(C)c1=O, the inhibition is reported as -1.91%. COc1cc(NS(=O)(=O)c2cccc3nsnc23)c2ncccc2c1 gave an inhibition of 0.42%. Cc1ccc(F)cc1NC(=O)Cc1nn(C)c(=O)c2ccccc12 was tested, and the inhibition was -2.07%. For CC1CCN(Cc2nc3c(c(=O)n(C)c(=O)n3C)n2Cc2cccc3ccccc23)CC1, the inhibition was -1.11%. For O=C(NCCN1CCOCC1)c1c(F)c(F)c(F)c(F)c1F, the inhibition was -0.16%. O=C(CC1N=C2c3ccccc3N=C(SCc3ccccc3Cl)N2C1=O)NCc1ccco1 (centres undefined) gave an inhibition of -7.5%. For O=C(CN(c1ccc2c(c1)OCCO2)S(=O)(=O)c1ccccc1)Nc1ccc2c(c1)OCO2, the inhibition was 31.2%. For COc1cccc(CN2C(=O)CCC2(C)C(=O)NC2CCCCCC2)c1 (centres undefined), the inhibition was -0.1%. CN(c1ccccc1)c1ccc(/C=c2\s/c(=C(/C#N)C(=O)C(C)(C)C)n(Cc3ccco3)c2=O)cc1 was tested, and the inhibition was 50.6% (active). For COc1cccc(Nc2ncccc2C(=O)O)c1, the inhibition was 1.09%. O=C(O)CCC(=O)NCc1ccc2[nH]c3c(c2c1)CCCC3 was tested, and the inhibition was 62.8% (active). With O=C1[C@@H]2C(Cc3ccc(O)cc3)NC3(C(=O)Nc4ccc(F)cc43)[C@@H]2C(=O)N1c1ccc(F)cc1 (some centres undefined) the inhibition was -5.22%. For COc1ccc(Cn2cccc(NC(=O)Nc3ccc(C#N)cc3)c2=O)cc1, the inhibition was -1.69%. Molecule Cc1ccc(C)c(NS(=O)(=O)c2cc(Br)cnc2N)c1 has an inhibition of 0.39%. COc1ccccc1NC1=NC(c2ccc(Cl)cc2)N=C(N)N1 (centres undefined) gave an inhibition of 1.36%. CCC1(C)CC(=O)NC1=O (centres undefined) showed an inhibition of 0.1%. Work on O=C(O)C1CCCN(CCC=C(c2ccccc2)c2ccccc2)C1 (centres undefined) yielded an inhibition of 0.96%. Work on Cc1nn(-c2ccccc2)c(C)c1C(=O)OCC(=O)NC(=O)NC1CCCCC1 yielded an inhibition of -2.89%. O=S(=O)(NCC1CCCO1)c1ccc2ccccc2c1 (centres undefined) showed an inhibition of -3.52%. For Cc1noc(C)c1C(=O)NC(C)c1ccc2c(c1)OCO2 (centres undefined), the inhibition was -9.41%. CC(=O)/C(C)=N/O was tested, and the inhibition was 5.45%. O=C(Nc1nccs1)C1CCCN1S(=O)(=O)c1cccc2cccnc12 (centres undefined) gave an inhibition of -1.15%. In the case of Cc1ccc(C(c2sc3nc(C)nn3c2O)N2CCN(c3ccc(F)cc3)CC2)cc1 (centres undefined), the inhibition is reported as 2.37%. Molecule CC(C)(C)NCC(O)COc1cccc2[nH]c(=O)[nH]c12 (centres undefined) has an inhibition of -2.65%. With COC1(C2=NCCN2)COc2ccccc2O1 (centres undefined) the inhibition was 1.52%. With CCn1cc(C(=O)N2CC=C(c3ccccc3)CC2)c(=O)c2ccc(C)nc21 the inhibition was -3.28%. Work on COc1cccc(C2/C(=C(/O)c3ccc(F)cc3)C(=O)C(=O)N2CCN(C)C)c1 (centres undefined) yielded an inhibition of -1.56%. For CCOC(=O)CSC1=C(C#N)C(c2sccc2C)CC(=O)N1 (centres undefined), the inhibition was -2.64%. In the case of Cc1ccc(C(=O)O)cc1S(=O)(=O)NCC1CCCO1 (centres undefined), the inhibition is reported as 77.4% (active). With CC(C)C1C2=C(CC(C)(C)CC2=O)ON1c1ccccc1 (centres undefined) the inhibition was -1.36%. Work on Cn1c(=O)[nH]c(=O)c2c1nc(Br)n2CCCCSc1nc2ccccc2o1 yielded an inhibition of 2.94%. O=C(c1ccco1)N1CCN=C1SCc1cccc(Cl)c1 showed an inhibition of -5.15%. In the case of CCN(CC)Cc1c(C(=O)OC)nnn1-c1nonc1N, the inhibition is reported as -0.51%. COC(=O)Cc1csc(Nc2c(C)n(C)n(-c3ccccc3)c2=O)n1 gave an inhibition of -1.47%. COc1cccc(NC(=O)C(C)Oc2ccccc2)c1 (centres undefined) was tested, and the inhibition was 86.4% (active). In the case of C=CCNc1ncnc2ccc(Br)cc12, the inhibition is reported as -2.85%. For Cc1ccc2[nH]c3c(c2c1)CN(C(=O)CN1CCN(c2ccccc2)CC1)CC3, the inhibition was 92.3% (active). Molecule CCCCn1c(=S)[nH]c2ncccc2c1=O has an inhibition of -6.13%. Molecule CSCCC(Nc1nc2ccccc2s1)C(=O)O (centres undefined) has an inhibition of 2.67%. Molecule CS(=O)(=O)c1ccc2nc(NC(=O)CN3CCCCCC3)sc2c1 has an inhibition of -0.64%. CCCCc1nc2ccccc2c(NC(=O)CN2CCN(C)CC2)c1CCC gave an inhibition of -1.26%. Work on C=CCn1c(N)c(S(=O)(=O)c2cccs2)c2nc3ccccc3nc21 yielded an inhibition of -4.06%. O=C(O)c1cscn1 gave an inhibition of -1.54%. Molecule C[C@H](NC(=O)NCCc1ccccc1)C(=O)O has an inhibition of 1.74%. Molecule COc1ccccc1NC(=O)CSc1nnc(Cn2nnc(-c3ccccc3)n2)n1-c1ccccc1 has an inhibition of 2.15%. For CCOC(=O)CSc1nc2c(sc(=S)n2CCc2ccccc2)c(=O)n1Cc1ccco1, the inhibition was -1.25%. Work on O=c1c(F)cn(C2CCCO2)c(=O)n1Cc1ccccc1Cl (centres undefined) yielded an inhibition of -6.6%. For CC(C)C[C@H](NC(=O)[C@H](O)[C@H](N)Cc1ccccc1)C(=O)O, the inhibition was -2.1%. With C=CC1(C)CC(=O)C2(O)C(C)(O1)C(OC(C)=O)C(O)C1C(C)(C)CCC(O)C12C (centres undefined) the inhibition was -0.45%. In the case of CCCCc1nc2ccccc2c(=O)n1NC(=O)c1c(O)c2cccc3c2n(c1=O)CC3, the inhibition is reported as -2.36%. Work on CS(=O)(=O)N1CCCC(C(=O)N2CCOCC2)C1 (centres undefined) yielded an inhibition of -0.69%. CCOc1cccc(/C(O)=C2/C(=O)C(=O)N(CCOC)C2c2ccncc2)c1 (centres undefined) was tested, and the inhibition was 2.34%. In the case of O=C(c1ccc2c(c1)OCO2)N1CCNc2ccccc2C1, the inhibition is reported as -1.64%. CCN(CC)S(=O)(=O)c1ccc(C(=O)Nc2cc(Br)cc3cccnc23)cc1 was tested, and the inhibition was 1.06%.
